Screening data as filed in PubChem BioAssay.
Rows were chosen to be rich in hits. Some 5.5% of all compounds tested hit in one or more screens of this group.
RORgamma inh: qHTS for inhibitors of ROR gamma transcriptional activity; 310,000 tested, 5.4% active; Potency, µM (highest dose often 53.6 µM), most hits filed as inhibitors; Drosophila S2 Gal4-RORgamma UAS-luciferase reporter, 20 h; also: nearly all actives have a fitted effect of over 60% in size
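Stable Schneider cell line, Gal4 DNA-binding domain fused to ROR gamma, UAS-luciferase. Cmpd 1 hr RT → CuSO4 700 uM final → 20 hr RT → luciferase reagent 10 min → luminescence.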
Gal4-VP16 FLuc: VP16 counterscreen qHTS for inhibitors of ROR gamma transcriptional activity; Drosophila S2 Gal4-VP16 UAS-luciferase, luminescence, 20 h; Potency, µM (highest dose often 53.6 µM), actives largely listed as inhibitors; 310,000 tested, 3.5% active; AID 2546, 2010;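 also: Gal4-VP16 expression switched on by copper sulfate through the metallothionein promoter; nearly all actives have a fitted effect of over 50% in size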
MBNL1-CUG inh: qHTS Assay for Inhibitors of MBNL1-poly(CUG) RNA binding. TR-FRET MBNL1-His/biotin-(CUG)12 binding, 665/545 ratio. Potency, µM (doses to about 57.5 µM), most hits filed as inhibitors. 280,000 tested, 0.036% active; active = well fitted inhibition curve with a large enough effect in the signal ratio, with a control signal flat, not every such curve was filed as active; inconclusive = small, poorly fitted or top-dose-only effect, or effect the other way, or a change in a side signal; inactive = no such curve, though single readings can be large or run the other way; the % refers to the signal ratio
Target sequence (Q9NR56 whole entry, looked up): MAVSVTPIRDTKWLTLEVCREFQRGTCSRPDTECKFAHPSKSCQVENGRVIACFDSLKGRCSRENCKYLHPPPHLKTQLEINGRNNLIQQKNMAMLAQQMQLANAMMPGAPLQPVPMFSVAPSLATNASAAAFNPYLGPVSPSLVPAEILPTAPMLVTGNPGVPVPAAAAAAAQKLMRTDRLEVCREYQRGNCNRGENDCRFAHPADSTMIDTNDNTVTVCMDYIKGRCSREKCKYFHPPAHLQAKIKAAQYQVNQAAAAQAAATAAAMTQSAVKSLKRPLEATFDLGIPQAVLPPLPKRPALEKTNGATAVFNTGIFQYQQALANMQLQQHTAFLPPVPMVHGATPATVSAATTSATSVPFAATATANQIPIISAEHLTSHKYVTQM
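TR-FRET readout: Ex 340 nm, 665/545 nm emission ratio, normalized to buffer-only (basal) and MBNL1-(CUG)12 controls. Complex of MBNL1-His with Biotin-(CUG)12, compounds 92 nM–58 uM, incubated 60 min at room temperature.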
Six1-Eya2 blk: qHTS Assay for Inhibitors of the Six1/Eya2 Interaction | Homeobox protein SIX1 (Homo sapiens) + Protein phosphatase EYA2 (Homo sapiens), … | AID 651725, 2012 | AlphaScreen GST-Six1/His-Eya2 binding, biochemical; stronger effect = lower value | activity change, % (test concentration not listed) | 360,000 tested, 0.56% active; in the data active = activity change below about -65%; inconclusive = mostly about -30% to -63%
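Six1/Eya2 binding was read as AlphaScreen signal after compounds were pinned into GST-Six1 plus His-tagged Eya2 (5X stock 250/500 nM) in pH 8.0 Tris/NaCl/TCEP buffer, beads added, then incubated 1 h, 37 C, dark.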
CBFb RUNX1 block: qHTS Assay for Compounds Blocking the Interaction Between CBF-beta and RUNX1 for the Treatment of Acute Myeloid Leukemia; Runt-related transcription factor 1 (Homo sapiens) + Core-binding factor subunit beta …; 230,000 tested, under 10 active; AlphaScreen CBFb-His/RUNX1-biotin binding, biochemical; Potency, µM (titrated, usually from 59.8 µM), actives largely listed as inhibitors
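CBFb-His/RUNX1-biotin, 30 nM each, preincubated 20 min RT; compound 15 min RT; Ni + streptavidin beads 50 ng each, 90 min RT; AlphaScreen read.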
CtBP-E1A blk: qHTS Assay for Inhibitors of the CtBP/E1A Interaction | AID 651724, 2012 | 340,000 tested, 0.49% active | AlphaScreen GST-E1A/His-CtBP binding, 1536-well; stronger effect = lower value | activity change, % (no concentration beside the values); in the data active = activity change below about -65%; inconclusive = mostly about -30% to -63%
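Homogeneous bead-based format: GST-tagged E1A captured on glutathione donor beads, His-tagged CtBP on nickel acceptor beads; compounds precede bead addition by 2 h at 37 °C.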
MBNL1-CUG FRET: qHTS Assay for Inhibitors of MBNL1-poly(CUG) RNA binding: Initial hit validation from the primary screen | AID 493199, 2011 | Potency, µM (series often up to 57.6 µM), actives largely listed as inhibitors | 140 tested, 50% active | shares compounds with MBNL1-CUG inh | TR-FRET MBNL1-His / biotin-(CUG)12 binding, 60 min
MBNL1-CUG Alpha: qHTS Assay for Inhibitors of MBNL1-poly(CUG) RNA binding: Initial hit validation in AlphaScreen assay for MBNL1-(CUG)12 binding; shares compounds with MBNL1-CUG inh; AlphaScreen MBNL1-His / biotin-(CUG)12 binding; Potency, µM (titrated, usually from 57.7 µM), most hits filed as inhibitors; 140 tested, 30% active
MBNL1 HTRF CS: qHTS Assay for Inhibitors of MBNL1-poly(CUG) RNA binding: Counterscreen HTRF assay; shares compounds with MBNL1-CUG inh; His-Menin/biotin-MLL peptide TR-FRET counterscreen; Potency, µM (series often up to 57.6 µM), hits mostly inhibitors; 120 tested, 20% active; AID 651843, 2012
Numbers stand for hits; - = inactive; ? = inconclusive; . = not tested or not shown; [ ] = dose if it differs, or a comment. Unless noted, calls follow the shape of the dose curve; as a rule, active = well fitted curve in the direction sought with a large enough effect; inconclusive = small, poorly fitted or top-dose-only effect, or another doubt; inactive = no such curve, though single readings can be large; an effect the other way counts as inactive or inconclusive.

SMILES | RORgamma inh | Gal4-VP16 FLuc | MBNL1-CUG inh | Six1-Eya2 blk | CBFb RUNX1 block | CtBP-E1A blk | MBNL1-CUG FRET | MBNL1-CUG Alpha | MBNL1 HTRF CS
O=C(NC(=S)Nc1ccccc1Br)C1CCCCC1 | . | . | . | - | . | - | . | . | .
CN(CC(=O)N1CC=C(c2ccccc2)CC1)S(=O)(=O)c1ccc2c(c1)c(=O)n(C)c(=O)n2C | ? | - | - | - | - | - | . | . | .
CSc1ccccc1C(=O)OCC(=O)Nc1c(C)n(C)n(-c2ccccc2)c1=O | . | . | . | - | . | - | . | . | .
COc1ccc(CC(=O)Oc2ccc(C)cc2Br)cc1OC | ? | - | 16µM | - | . | - | ? | 5.2µM | 16µM
CCC(CC)NC(=O)Nc1ccc(F)c(Cl)c1 | - | ? | 40µM | - | - | - | ? | - | -
CNC[C@H](O)c1ccc(O)c(O)c1 | ? | - | 22µM | - | ? | - | - | - | -
Cc1ccc(NC2c3ncccc3C(=O)N2Cc2cccs2)cc1 (configuration not stated) | - | - | 40µM | - | - | - | 52µM | 26µM | -
O=C(Nc1cccnc1Cl)c1cc(-c2cccc(O)c2)on1 | ? | - | 7.1µM | - | . | - | 13µM | ? | -
O=C(CN1C(=O)NC(Cc2ccccc2)C1=O)Nc1ccccc1OC(F)F (configuration not stated) | . | . | . | - | . | - | . | . | .
CCCCC[C@H](O)/C=C/[C@@H]1[C@@H](C/C=C\CCCC(=O)OC)[C@@H](O)C[C@H]1O | - | - | . | - | - | - | ? | 10µM | -
COc1ccc(C2=Nn3c(nnc3-c3ccco3)SC2)cc1OC | - | - | ? | -71 | - | -87 | . | . | .
O=c1[nH]c(NCCCO)nc2c1C1(CCCC1)Cc1ccccc1-2 | - | - | - | - | - | - | . | . | .
CCNC(=S)NCc1ccc2c(c1)OCO2 | - | - | - | - | - | - | . | . | .
O=C(NCc1ccccn1)C1C2C=CC(C2)C1C(=O)Nc1ccc(F)cc1 (configuration not stated) | - | - | - | - | - | - | . | . | .
COc1cccc(-c2nc3nc(C)cc(C)n3c2NCc2ccccc2)c1 | . | . | . | - | . | - | . | . | .
Cc1ccc(NC(=O)Nn2cnnc2)cc1Cl | - | - | 39.8µM | - | . | - | 25.9µM | - | ?
O=C1c2ccccc2C(=O)c2c1cccc2N(CCO)CCO | ? | - | ? | ? | . | ? | . | . | .
COC(=O)[C@@]1(Cc2ccc(F)cc2)[C@H]2C(CC(=O)C(=O)N3CCCC3)C(=O)C[C@H]2CN1C(=O)c1ccccc1 (some centres not stated) | . | . | . | - | . | - | . | . | .
COCCNC(=O)CCC1CCN(C/C=C/c2ccccc2OC)CC1 | - | - | - | - | . | - | - | ? | -
CCCN1C[C@H](CSC)C[C@@H]2c3cccc4[nH]cc(c34)C[C@H]21 | -[10 µM] | - | ? | - | - | - | ? | - | .
O=C(c1ccoc1)N1CCC2(CCCN(Cc3ccc(F)c(F)c3)C2)C1 (configuration not stated) | - | - | - | - | . | - | . | . | .
